Rows were chosen to be rich in hits. Some 0.97% of all compounds tested hit in one or more screens of this group.
A1 inh: inhibitors of the anti-apoptotic protein A1, read as caspase activation; caspase activation, % (concentration not given with the values); hit rate 0.066% among 330,000; MEF A1-2A-BIM cells, Caspase-Glo 3/7 luminescence, 3 h; percent of clofoctol response, vehicle zero;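 active = over half of replicate activation scores above 10%, or exactly half above 10 with the replicate mean above 10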
NTR1 ag: NTR1 (human) agonism | NTR1-U2OS beta-arrestin-GFP spot imaging, agonist mode | activation, % at 20 µM | hit rate 0.17% among 330,000 | P30989 | AID 493036;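 active = activation at or above 40% of the spot to cytoplasm intensity ratio, with at least 20 cells analyzed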;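 also: 0% = DMSO without peptide and 100% = 100 nM NTR1 peptide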
Target sequence (P30989 whole entry, looked up): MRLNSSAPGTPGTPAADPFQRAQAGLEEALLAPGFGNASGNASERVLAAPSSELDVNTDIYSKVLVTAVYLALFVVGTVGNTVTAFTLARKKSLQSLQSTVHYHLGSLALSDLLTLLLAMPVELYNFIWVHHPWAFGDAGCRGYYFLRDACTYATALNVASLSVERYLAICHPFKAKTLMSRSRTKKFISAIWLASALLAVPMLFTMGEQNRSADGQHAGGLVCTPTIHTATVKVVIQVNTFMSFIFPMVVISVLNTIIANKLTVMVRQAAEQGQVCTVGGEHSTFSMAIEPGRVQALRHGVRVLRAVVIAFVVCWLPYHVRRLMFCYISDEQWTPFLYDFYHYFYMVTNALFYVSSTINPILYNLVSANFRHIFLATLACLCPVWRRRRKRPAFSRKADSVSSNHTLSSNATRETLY
TLR9-MyD88 inh: inhibitors of human TLR9-MyD88 binding; inhibition, % at 4.98 µM; AID 504734; hit rate 0.21% among 340,000; CHO BLA complementation TLR9-MyD88, CCF4 FRET ratio;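 active = inhibition above the mean over all tested compounds plus 3 SD, cut at about 21% in these data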;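 also: 0% = DMSO only wells and 100% = clavulanate BLA inhibitor control wells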
NOD2 RIPK2 PPI: blocks binding of human NOD2 to RIPK2; CHO BLA complementation NOD2-RIPK2, CCF4 ratio; hit rate 0.38% among 360,000; O43353; inhibition, % at 4.98 µM; in the data active = inhibition above about 21%;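 also: 0% = vehicle only and 100% = reference blocker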
B2AR ag: agonists of human beta-2 adrenergic receptor inducing internalization | P07550 | Am2.2-beta2AR cells, FAP receptor internalization, flow cytometry | response, % (no concentration beside the values) | hit rate 0.43% among 340,000 | AID 504454;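 active = response above a set limit, near 3 SD of response in nonfluorescent compounds, cut at about 42% in these data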
TLR4-MyD88 BLA: inhibitors of human TLR4-MyD88 binding; O00206+Q99836; hit rate 0.18% among 200,000; HeLa CL3-4 TLR4/MyD88 BLA complementation, FRET ratio; inhibition, % at 8.4 µM; in the data active = inhibition above about 25%;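 also: 0% = vehicle and 100% = reference inhibitor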
TLR4-MyD88 conf: confirmation of human TLR4-MyD88 binding inhibitors | shares compounds with TLR4-MyD88 BLA | HeLa CL3-4 BLA complementation, CCF4 FRET ratio | inhibition, % at 8.4 µM | hit rate 50% among 350 | AID 941;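 active = mean inhibition across three repeat runs above about 25% carried over from the earlier screen, limit read from the data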;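 also: plate controls were DMSO only for no effect and clavulanic acid blocking BLA at full dose for full effect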
BLA inhibitor ct: counter-screen for TLR4-MyD88 inhibitors: beta-lactamase reporter inhibitors; shares compounds with TLR4-MyD88 BLA; HeLa BLA reporter, CCF4 FRET ratio; inhibition, % at 8.4 µM; hit rate 63% among 350; AID 1237;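 active = mean inhibition over three repeats above about 26% taken from the earlier screen, limit read from the data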;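 also: HeLa cells stably expressing beta-lactamase reporter as counterscreen for TLR4-MyD88 inhibitors; 0% = DMSO and 100% = clavulanic acid full inhibition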
TLR9-MyD88 cf: confirmation of human TLR9-MyD88 binding inhibitors. hit rate 51% among 680. shares compounds with TLR9-MyD88 inh. inhibition, % at 4.98 µM. CHO TLR9/MyD88 BLA complementation, CCF4 FRET ratio;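 active = mean inhibition across three repeats above about 21% taken from the earlier screen, limit read from the data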;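 also: blue over green emission ratio reports constitutive TLR9 MyD88 association via BLA complementation; 0% = DMSO vehicle wells and 100% = clavulanate BLA inhibitor wells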
BLA counter-1: non-selective beta-lactamase inhibitors in TLR9-MyD88 counter-screen; shares compounds with TLR9-MyD88 inh; CHO-BLA cells, CCF4 FRET ratio, BLA reporter; inhibition, % at 4.98 µM; hit rate 7% among 680; AID 540251;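 active = mean inhibition above a 50% cutoff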;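 also: counterscreen of TLR9-MyD88 hits on CMV-driven BLA in CHO-K1 cells; 0% = DMSO alone and 100% = clavulanate blocking BLA; higher means less blue over green ratio so more BLA blockade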
TLR9 CHO tox: CHO cell toxicity counter-screen for TLR9-MyD88 inhibitors | shares compounds with TLR9-MyD88 inh | TLR9-MyD88 CHO cells cytotoxicity, luminescence | inhibition, % at 4.98 µM | hit rate 39% among 680; in the data active = inhibition above about 11%
NOD2-RIPK2 conf: confirmation of human NOD2-RIPK2 interaction inhibitors | shares compounds with NOD2 RIPK2 PPI | CHO cells, NOD2-RIPK2 BLA complementation, CCF4 FRET | inhibition, % at 4.98 µM | AID 624370 | hit rate 70% among 1,200;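 active = mean inhibition across replicates above a set limit taken from the earlier primary screen, cut at about 21% in these data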;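 also: 0% = DMSO-only wells and the high end = clavulanate BLA-blocked wells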
BLA counter-2: counter-screen for NOD2-RIPK2 interaction inhibitors: BLA reporter; AID 624371; hit rate 57% among 1,200; inhibition, % at 4.98 µM; shares compounds with NOD2 RIPK2 PPI; CHO BLA reporter, CCF4 FRET ratio, counterscreen;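 active = mean inhibition above the low-control mean inhibition plus three low-control SD, cut at about 11% in these data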;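 also: 0% = DMSO only wells and 100% = clavulanate high control wells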
Starred values were filed as active, the others as inactive; i = inactive; . = not tested or not shown.

SMILES	A1 inh	NTR1 ag	TLR9-MyD88 inh	NOD2 RIPK2 PPI	B2AR ag	TLR4-MyD88 BLA	TLR4-MyD88 conf	BLA inhibitor ct	TLR9-MyD88 cf	BLA counter-1	TLR9 CHO tox	NOD2-RIPK2 conf	BLA counter-2
Cc1ccc(S(=O)(=O)N2CCC(C(=O)NCCc3ccc(S(N)(=O)=O)cc3)CC2)cc1	-0.4	1.0	3.1	-3.7	2.0	9.5	.	.	.	.	.	.	.
O=C1c2cccc3c(N4CCCCC4)ccc(c23)C(=O)N1c1ccccc1O	-0.3	-0.1	49.4*	52.3*	-129.9	28.4*	26.0*	39.3*	32.2*	31.2	6.6	60.3*	66.4*
CCCCNc1c2c3c(cccc3n(C)c1=O)C(=O)c1ccccc1-2	0.5	-2.3	35.7*	47.4*	-629.0	40.8*	25.9*	46.9*	25.7*	25.8	6.3	51.8*	57.5*
N#C/C(=C/c1ccc(-c2ccc(S(N)(=O)=O)cc2)o1)c1nc2ccccc2s1	-1.7	-0.6	47.1*	38.5*	i	46.3*	46.2*	75.5*	46.2*	40.8	23.7*	70.8*	70.9*
CC(=O)Nc1ccc2c(c1)C(=O)c1ccccc1C2=O	-3.2	-1.5	-11.0	-2.8	1.8	6.8	.	.	.	.	.	.	.
O=C(Nc1cc(S(=O)(=O)Nc2ccc(Cl)cc2)ccc1N1CCCCC1)c1ccc(F)cc1	0.1	6.0	-3.2	1.2	8.3	0.7	.	.	.	.	.	.	.
COc1ccc(CS(=O)(=O)/C(Cl)=C(/Cl)C(=O)Nc2ccc(OC)nc2)cc1	0.5	0.6	31.0*	73.0*	48.2*	25.1*	21.8	13.9	32.3*	24.4	100.3*	.	.
CN(C)c1ccc(/C=C/C(=O)c2cccc(Br)c2)cc1	0.1	-4.3	32.9*	60.0*	-454.8	63.5*	66.2*	89.7*	27.5*	34.1	-1.6	63.6*	67.7*
COC(=O)C1CCN(CC(=O)Nc2cc(Cl)ccc2OC)CC1	0.1	0.6	.	.	.	0.7	.	.	.	.	.	.	.
CN(C)c1ccc(-c2noc(C3CCN(S(=O)(=O)c4ccc(C(=O)O)cc4)CC3)n2)cc1	-0.2	0.6	1.3	2.1	2.4	-3.9	.	.	.	.	.	.	.
O=S(=O)(Nc1ccc(-c2cn3ccccc3n2)cc1)c1ccccc1	-0.8	-0.1	-3.3	-0.7	-8.2	.	.	.	.	.	.	.	.
CCCc1sc(N/N=C/c2ccccn2)nc1-c1ccc(Br)cc1	-0.3	14.1	2.7	-5.0	-3.4	-1.6	.	.	.	.	.	.	.
N#Cc1sc2nc(-c3cccs3)cc(-c3ccc(Cl)cc3)c2c1N	0.4	12.4	30.1*	24.1*	-5.0	43.6*	46.6*	74.7*	46.2*	44.9	2.7	63.8*	65.8*
O=C(Cn1ncc(Cl)c(Cl)c1=O)c1ccc(Cl)cc1	1.0	.	31.8*	34.0*	15.0	28.9*	21.9	8.3	17.7	12.9	71.6*	39.0*	6.5
Cc1ccc(/C(=C\CN2CCCC2)c2ccccn2)cc1	1.5	2.3	-13.6	2.8	-2.6	.	.	.	.	.	.	.	.
CCCCNC(=O)CN1C(=O)c2cccc(N)c2C1=O	.	.	37.5*	44.9*	-3.4	38.0*	26.7*	48.4*	17.2	20.5	-1.8	45.1*	48.2*
Brc1cc(Br)c2nc(-c3ccc(N4CCOCC4)cc3)ccc2c1	.	.	39.5*	26.7*	7.9	29.0*	14.0	29.8*	43.2*	46.5	4.4	.	.
Cc1cc(O)c(C(=O)/C=C/c2cccc([N+](=O)[O-])c2)c(=O)o1	-0.6	1.7	-5.7	1.9	11.4	.	.	.	.	.	.	.	.
c1ccc(-c2nnnn2-c2ccccc2)cc1	1.4	-1.1	4.6	-8.2	3.4	.	.	.	.	.	.	.	.
CCCCOC(=O)c1ccc(Nc2ncnc3nc[nH]c23)cc1	-4.4	0.8	2.9	-7.8	-1.3	6.4	.	.	.	.	.	.	.
Nc1ccc2c(c1)Cc1cc([N+](=O)[O-])ccc1-2	-1.0	-3.8	46.3*	48.7*	-4.0	45.9*	38.2*	66.6*	30.8*	34.0	10.7*	57.8*	54.2*
Cc1noc(C)c1CSc1ccc(Br)cc1	-0.2	0.0	-0.2	-0.7	10.8	4.8	.	.	.	.	.	.	.
C/C(=N\Nc1ccc([N+](=O)[O-])cc1)c1cc2ccccc2o1	0.6	8.2	58.4*	56.8*	-7.1	60.1*	54.1*	86.8*	43.9*	45.8	1.7	66.5*	71.9*
CC(=O)Nc1ccc(C(=O)CSc2nnc(-c3ccc(O)cc3)n2CC2CCCO2)cc1 (stereo not given)	0.8	0.1	-1.9	-15.5	-1.2	-2.7	.	.	.	.	.	.	.
Cc1cccc(C)c1-n1c(C)cc(/C=N\Nc2ccc([N+](=O)[O-])cn2)c1C	0.0	-0.6	44.4*	30.3*	-3.4	29.1*	35.0*	64.3*	31.4*	27.4	0.3	60.9*	61.6*
SMILES	A1 inh	NTR1 ag	TLR9-MyD88 inh	NOD2 RIPK2 PPI	B2AR ag	TLR4-MyD88 BLA	TLR4-MyD88 conf	BLA inhibitor ct	TLR9-MyD88 cf	BLA counter-1	TLR9 CHO tox	NOD2-RIPK2 conf	BLA counter-2
CCCCCNC(=O)C(c1ccccc1F)n1c(=O)c(-c2ccco2)nc2ccccc21 (stereo not given)	.	.	.	2.0	.	.	.	.	.	.	.	.	.
Cc1[nH]nc(Nc2ccccc2)c1[N+](=O)[O-]	1.0	-0.5	0.6	7.8	-2.2	3.1	.	.	.	.	.	.	.
O=C(O)c1ccc(-c2nnn(Cc3ccccc3F)n2)cc1	0.0	1.4	-3.3	-8.5	4.9	.	.	.	.	.	.	.	.
O=c1oc2cc(O)ccc2cc1-c1nc2c(s1)CCc1ccccc1-2	-0.6	.	46.9*	44.5*	.	52.5*	68.6*	99.0*	66.7*	78.7*	2.0	72.1*	84.8*
Cc1ccccc1OCC(=O)Nc1cc(S(=O)(=O)N2CCOCC2)ccc1N1CCCC1	1.0	0.5	3.6	-0.7	10.7	.	.	.	.	.	.	.	.
O=C(/C=C/c1cn(CC(O)CN2CCCCCC2)c2ccccc12)c1cccs1 (stereo not given)	-1.1	-3.4	47.1*	47.0*	-73.8	31.3*	36.6*	60.2*	28.3*	27.2	2.4	55.7*	52.4*
